Laboratory results: PubChem BioAssay AID1159580 (chemical genetic matrix, 2015)
Out of some 5,500 compounds screened, about 2,000 (36%) were called active. About 18% were inconclusive and are not listed. Rule as the data show it: active = normalized growth mostly below about 0.91 (no sharp cut-off); inconclusive = no clear call, values can overlap the other calls; inactive = mostly above about 0.92. Some of the results follow.

Assay: chemical genetic growth profiling, strain panel (AID 1159580);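 also: tested at 20 µM; growth read once vehicle control cultures reached saturation at 30 °C; 1 = growth at the plate median or of vehicle wells; lower values mean less growth of the strain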
Conditions: S. cerevisiae deletion strains, growth OD

Measured: normalized growth

N.N.N.N.N.N.N.N.N.N.N.N.N.N.O.O.[Ru+4].[Ru+5].[Ru+5]
inactive: locus YMR263W, strain SAP30, active compounds read low 0.993
active: locus YAL040C, strain CLN3, active compounds read low 0.206 | locus YDR363W, strain ESC2, active compounds read low 0.323 | locus YER002W, strain NOP16, active compounds read low 0.155 | locus YGR078C, strain PAC10, active compounds read low 0.158 | locus YGR229C, strain SMI1, active compounds read low 0.151 | locus YJR075W, strain HOC1, active compounds read low 0.115 | locus YMR307W, strain GAS1, active compounds read low 0.218 | locus YNL128W, strain TEP1, active compounds read low 0.194 | locus YNL153C, strain GIM3, active compounds read low 0.193 | locus YNL175C, strain NOP13, active compounds read low 0.175 | locus YNL197C, strain WHI3, active compounds read low 0.154 | locus YNL224C, strain SQS1, active compounds read low 0.173 | locus YOR083W, strain WHI5 (second series), active compounds read low 0.167
